This note sets out measurements from PubChem BioAssay (Tox21).

The nature of assay [1]: qHTS assay to test for compound auto fluorescence at 535 nm (green) in HEK293 cells (AID 720680). Background: qHTS replaces the single test concentration by a dilution series.
A short description of assay [2]: qHTS assay to test for compound auto fluorescence at 460 nm (blue) in HEK293 cell free culture (AID 720681). The essentials:
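Test compounds were pinned into cell-free culture medium (DMEM with 10% FBS) and fluorescence was read directly at Ex/Em 405/460 nm. Signals were expressed as fluorescence equivalents of triamterene, with DMSO vehicle as control.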

Assay [3] in a line: qHTS assay to test for compound auto fluorescence at 535 nm (green) in HEK293 cell free culture (AID 720682). Put shortly:
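Each library compound, or DMSO control, is added by pintool to medium alone, comprising DMEM and 10% FBS. Emission at 535 nm following 485 nm excitation is quantified against fluorescein.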

A short description of assay [4]: qHTS assay to test for compound auto fluorescence at 590 nm (red) in HEK293 cell free culture (AID 720683). The essentials:
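Tox21 10K library compounds were pinned into cell-free DMEM with 10% FBS and fluorescence was read at excitation 540 nm. Activity is expressed as Rose Bengal sodium equivalency.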

Assay [5] in a line: qHTS assay to test for compound auto fluorescence at 590 nm (red) in HepG2 cell free culture (AID 720684). Put shortly: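 Readout: intrinsic compound fluorescence at 590 nm emission after 540 nm excitation, scaled to Rose Bengal sodium. Matrix was cell-free MEM with 10% FBS; DMSO vehicle wells served as control.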
The nature of assay [6]: qHTS assay to test for compound auto fluorescence at 460 nm (blue) in HepG2 cell free culture (AID 720685). Put shortly: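 Cell-free plates of MEM plus 10% FBS received 23 nL compound or DMSO vehicle; blue-channel (405/460 nm) intensity scored against triamterene as reference fluorophore.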
A short description of assay [7]: qHTS assay to test for compound auto fluorescence at 535 nm (green) in HepG2 cell free culture (AID 720686).
Assay [8] in a line: qHTS assay to test for compound auto fluorescence at 460 nm (blue) in HepG2 cells (AID 720687). Put shortly: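 Cells (2,000/well in MEM with 10% FBS) attached overnight at 37 C, then were exposed to compound or DMSO for 1 hr at 37 C, 5% CO2. Fluorescence read at Ex/Em 405/460 nm, expressed as triamterene-equivalent signal.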
For assay [9], the target named is Glucocorticoid receptor (Homo sapiens) (UniProt P04150). Put plainly: qHTS assay to identify small molecule agonists of the glucocorticoid receptor (GR) signaling pathway (AID 720691; active = well fitted activation curve with a large enough effect in the signal ratio in the repeat runs, not every such curve was filed as active; the % refers to the signal ratio). Put shortly: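 Agonist-mode qHTS in HeLa cells stably expressing a glucocorticoid-response-element beta-lactamase reporter. Fluorescence intensity read with FRET substrate (2 h, room temperature) after 18 h compound treatment at 37 C.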
Sequence of Glucocorticoid receptor (Homo sapiens) (P04150 whole entry, looked up): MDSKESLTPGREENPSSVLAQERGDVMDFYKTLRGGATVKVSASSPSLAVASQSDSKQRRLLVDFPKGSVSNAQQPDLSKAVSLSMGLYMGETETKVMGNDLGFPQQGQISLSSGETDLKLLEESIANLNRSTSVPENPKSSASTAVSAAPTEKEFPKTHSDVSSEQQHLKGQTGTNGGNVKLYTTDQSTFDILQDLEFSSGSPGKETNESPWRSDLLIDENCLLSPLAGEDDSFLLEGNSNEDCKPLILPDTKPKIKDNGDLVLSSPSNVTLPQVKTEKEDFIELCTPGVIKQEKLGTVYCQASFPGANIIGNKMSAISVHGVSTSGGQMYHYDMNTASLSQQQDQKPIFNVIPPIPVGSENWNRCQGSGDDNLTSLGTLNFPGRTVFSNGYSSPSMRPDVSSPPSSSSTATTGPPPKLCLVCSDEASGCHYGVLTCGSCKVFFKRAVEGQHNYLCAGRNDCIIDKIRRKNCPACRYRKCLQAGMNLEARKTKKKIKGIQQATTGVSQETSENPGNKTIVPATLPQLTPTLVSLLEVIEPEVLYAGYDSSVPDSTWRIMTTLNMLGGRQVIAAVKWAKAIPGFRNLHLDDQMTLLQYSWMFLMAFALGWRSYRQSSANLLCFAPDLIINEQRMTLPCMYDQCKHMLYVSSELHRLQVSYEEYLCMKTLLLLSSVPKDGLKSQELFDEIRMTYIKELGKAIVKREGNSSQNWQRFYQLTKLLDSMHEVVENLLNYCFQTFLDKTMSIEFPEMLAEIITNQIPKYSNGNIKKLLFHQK

Assay [10] shares this target. Kind of assay: qHTS assay to identify small molecule antagonists of the glucocorticoid receptor (GR) signaling pathway (AID 720692; active = well fitted inhibition curve with a large enough effect in the signal ratio in the repeat runs, not every such curve was filed as active; the % refers to the signal ratio; also: potency is read from the fitted curve at half-maximal effect). Put shortly:
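Inhibition of dexamethasone-driven (5 nM final) beta-lactamase expression was measured in GRE-reporter HeLa cells over 18 h at 37C. Fluorescence was read after 2 h with the B/G FRET substrate at room temperature.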

The structures appear in SMILES notation. A number with no mark means an inactive call. Results filed as inconclusive are left out. The source made the active and inactive calls. Unless noted, calls follow the shape of the dose curve; as a rule, active = well fitted curve in the direction sought with a large enough effect in the repeat runs; inconclusive = weak or mixed curves; inactive = flat fitted curve, though single readings scatter.

Take `CC1CCC(C(C)CS)CC1S` (stereo not given): the result in assay [1], in assay [3], in [4], in assay [5] and in assay [7] was inactive. The Potency result in assay [2], in assay [6], in assay [8] and in [9] was “inactive” throughout.

Turning to `COc1ccc2nc(S(=O)Cc3ncc(C)c(OC)c3C)[nH]c2c1` (stereo not given), the result in assay [1], in assay [3], in [4], in [5] and in assay [7] was inactive. Besides, the Potency result in assay [2], in [6] and in assay [8] was “inactive” each time.

Turning to `COC(=O)c1sccc1S(N)(=O)=O`, the compound was classed as inactive in assay [1], in assay [3], in assay [4], in assay [5] and in [7]. In addition, the Potency entry in assay [2], in [6], in assay [8] and in assay [9] was “inactive” throughout.

`CCCCCCCCCCCC(=O)OCC(O)CO` (stereo not given): the outcome in assay [1], in assay [3], in assay [4], in [5] and in assay [7] was inactive. Besides, the Potency entry in assay [2], in assay [6] and in [8] was “inactive” throughout.

As for `O=C1CC[C@@H](C(=O)O)N1`, the result in assay [1], in assay [3], in [4], in assay [5] and in assay [7] was inactive. Further, the Potency entry in assay [2], in assay [6], in [8] and in [9] was “inactive” in each case.

On to `CC(C)C1CCC(C(=O)N[C@H](Cc2ccccc2)C(=O)O)CC1` (stereo not given in full), for which the compound was classed as inactive in assay [1], in assay [3], in [4], in assay [5] and in assay [7]. Also, the Potency entry in assay [2], in assay [6], in assay [8] and in [9] was “inactive” throughout.

As for `COc1ccc(-c2cc(C(F)F)nn2-c2ccc(S(N)(=O)=O)cc2)cc1F`, the compound was called inactive in [1], in assay [3], in assay [4], in assay [5] and in assay [7]. The Potency entry in assay [2], in assay [6] and in assay [8] was “inactive” each time.

Consider `ClC1=C(Cl)C1(Cl)Cl`, for which the compound was classed as inactive in assay [1], in assay [3], in assay [4], in assay [5] and in assay [7]. The Potency result in [2], in assay [6] and in [8] was “inactive” each time.

As for `CCCc1nc2c(C)cc(-c3nc4ccccc4n3C)cc2n1Cc1ccc(-c2ccccc2C(=O)O)cc1`, the outcome in assay [1], in [3], in [4], in assay [5] and in assay [7] was inactive. Moreover, the Potency result in [2], in assay [6], in assay [8] and in assay [9] was “inactive” throughout.

Take `CCCC(=O)OC(=O)CCC`: the compound was called inactive in assay [1], in assay [3], in assay [4], in assay [5] and in assay [7]. The Potency result in [2], in assay [6] and in assay [8] was “inactive” in each case.

For the compound `O=C(CCS)OCC(COC(=O)CCS)(COC(=O)CCS)COC(=O)CCS`, the result in [1], in assay [3], in assay [4], in [5] and in assay [7] was inactive. The Potency entry in [2], in assay [6], in assay [8], in [9] and in assay [10] was “inactive” each time.

Consider `c1ccc2sc(SSc3nc4ccccc4s3)nc2c1`, for which the compound was classed as inactive in assay [1], in [3], in assay [4], in assay [5] and in assay [7]. The Potency entry in assay [2], in assay [6], in assay [8], in assay [9] and in [10] was “inactive” throughout.

In the case of `COC(OC)OC`, the result in assay [1], in assay [3], in [4], in [5] and in assay [7] was inactive. The Potency entry in assay [2], in assay [6], in [8], in assay [9] and in assay [10] was “inactive” in each case.

For the compound `CCN(CC)CCOC(=O)C(c1ccccc1)c1ccccc1`, the compound was classed as inactive in assay [1], in assay [3], in assay [4], in assay [5] and in assay [7]. In addition, the Potency entry in assay [2], in assay [6], in assay [8], in assay [9] and in assay [10] was “inactive” throughout.

For the compound `Cc1ccc(Nc2c(F)cccc2Cl)c(CC(=O)O)c1`, the call in [1], in assay [3], in assay [4], in [5] and in [7] was inactive. Further, the Potency entry in [2], in assay [6], in [8], in assay [9] and in assay [10] was “inactive” each time.

Regarding `COc1cc(S(=O)(=O)Nc2ccccc2)c(OC)cc1N`, the result in assay [1], in [3], in assay [4], in assay [5] and in assay [7] was inactive. The Potency result in assay [2], in [6], in [8], in assay [9] and in assay [10] was “inactive” in each case.

`CC(=O)OCCC1CCCCC1`: the call in assay [1], in assay [3], in [4], in assay [5] and in [7] was inactive. In addition, the Potency result in assay [2], in assay [6], in assay [8], in assay [9] and in assay [10] was “inactive” in each case.

For the compound `O=C(O)c1cccc(Oc2ccccc2)c1`, the compound was classed as inactive in assay [1], in assay [3], in assay [4], in assay [5] and in assay [7]. The Potency entry in [2], in assay [6], in [8], in [9] and in [10] was “inactive” each time.

As for `CC(C)OC(=O)c1ccccc1C(=O)OC(C)C`, the outcome in assay [1], in assay [3], in assay [4], in [5] and in assay [7] was inactive. The Potency entry in [2], in assay [6], in assay [8], in assay [9] and in assay [10] was “inactive” in each case.

Turning to `CN1C(CSCC(F)(F)F)Nc2cc(Cl)c(S(N)(=O)=O)cc2S1(=O)=O` (stereo not given), the compound was called inactive in [1], in assay [3], in assay [4], in assay [5] and in assay [7]. Also, the Potency entry in [2], in assay [6], in assay [8], in assay [9] and in assay [10] was “inactive” throughout.

On to `CC/C=C\C/C=C\C/C=C\CCCCCCCC(=O)OCC`, for which the compound was classed as inactive in [1], in assay [3], in assay [4], in assay [5] and in assay [7]. In addition, the Potency entry in assay [2], in [6], in [8] and in [9] was “inactive” each time. Also, the Potency in [10] is 50.1 µM (active).

As to `CCCCOC(=O)CCCCC(=O)OCCCC`, the result in [1], in assay [3], in [4], in assay [5] and in assay [7] was inactive. Moreover, the Potency entry in [2], in assay [6], in assay [8], in assay [9] and in assay [10] was “inactive” each time.

Take `O=C1[C@@H]2[C@H]3CC[C@H](C3)[C@@H]2C(=O)N1CCCCN1CCN(c2ncccn2)CC1`: the outcome in assay [1], in assay [3], in [4], in assay [5] and in assay [7] was inactive. The Potency entry in [2], in assay [6], in assay [8], in assay [9] and in assay [10] was “inactive” each time.
